Out of some 1,000 compounds screened, about 230 (23%) were called active. Another 1% or so got no clear call; they are omitted. The rule behind the calls is not given here. Some of the results follow. Entries with a potency or affinity are not part of this list.

Sequence of Long-chain-fatty-acid--AMP ligase FadD28 (Mycobacterium tuberculosis (strain ATCC 25618 / H37Rv)) (P9WQ59 whole entry, looked up): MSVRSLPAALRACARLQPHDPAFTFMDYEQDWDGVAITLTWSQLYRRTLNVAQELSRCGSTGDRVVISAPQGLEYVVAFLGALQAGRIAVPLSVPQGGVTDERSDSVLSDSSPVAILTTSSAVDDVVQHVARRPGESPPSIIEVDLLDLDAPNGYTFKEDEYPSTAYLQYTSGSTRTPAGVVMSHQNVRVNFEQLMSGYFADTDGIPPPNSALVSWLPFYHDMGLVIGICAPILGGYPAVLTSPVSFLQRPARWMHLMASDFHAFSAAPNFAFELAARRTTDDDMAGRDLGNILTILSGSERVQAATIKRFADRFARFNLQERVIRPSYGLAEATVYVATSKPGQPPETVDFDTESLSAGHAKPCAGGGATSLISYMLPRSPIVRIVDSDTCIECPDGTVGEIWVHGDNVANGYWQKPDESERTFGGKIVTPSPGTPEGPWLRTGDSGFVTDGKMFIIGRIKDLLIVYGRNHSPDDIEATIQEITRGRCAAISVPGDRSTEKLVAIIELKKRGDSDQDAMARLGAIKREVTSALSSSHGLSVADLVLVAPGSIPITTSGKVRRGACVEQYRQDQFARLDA

The test addresses Long-chain-fatty-acid--AMP ligase FadD28 (Mycobacterium tuberculosis (strain ATCC 25618 / H37Rv)) (UniProt P9WQ59). Briefly: inhibitors of FadD28 bisubstrate probe binding, dose response, biochemical, fluorescence polarization, cherry-pick (AID 624273). Conditions: series mostly up to 50 µM.
Take `O=C(CNC(=O)c1nc[nH]c1C(=O)NCC(=O)OCc1ccccc1)OCc1ccccc1`: the result was inactive.
On to `COc1ccc(OC)c2[nH]c(=O)c(CCNS(=O)(=O)c3ccc(Cl)cc3)cc12`, for which the compound was called inactive.
Take `Cc1cccc(C(=O)NCC(=O)OCc2nc(N)nc(Nc3ccccc3C)n2)c1`: the compound was classed as inactive.
Consider `O=C(O)CCCc1nc(-c2ccccc2)no1`, for which the compound was classed as inactive.
In the case of `CCOc1cc(/C=C2\N=C(SC)SC2=O)cc([N+](=O)[O-])c1OC(C)=O`, the call was inactive.
For `CCC(C)OC(=O)C1=C(C)NC(=O)CC1c1ccccc1OC` (configuration not stated), the result was inactive.
As to `Cc1ccc(/C=C/C(=O)C2C(=O)c3ccccc3C2=O)cc1`, the result was inactive.
As to `Cc1noc(C)c1C(=O)NCc1ccccc1Br`, the result was inactive.
Consider `O=C(NNC1CC(=O)N(c2ccc(Br)cc2)C1=O)c1cccnc1` (configuration not stated), for which the call was inactive.
For `O=C(O)c1ccc(N=C2SCC(=O)N2Cc2ccccc2)cc1`, the outcome was inactive.
On to `O=C1CC(C(=O)Nc2ccc(Br)cc2)S/C(=N\N=C\c2ccco2)N1` (configuration not stated), for which the compound was classed as inactive.
For `CN(C)S(=O)(=O)c1cc(NC(=O)CSc2ncc(C(F)(F)F)cc2Cl)ccc1Cl` the value was “inactive”; for `COc1cccc(NC(=S)/C(=C(\[O-])c2cc(C)n(-c3ccccc3F)c2C)[n+]2ccc(N(C)C)cc2)c1`, “inactive”.
As to `O=C(c1cc2cc(Cl)ccc2[nH]1)N1CCCCC1`, the compound was called inactive.
For the compound `C/C(=N\N=C(/N)SC1CC(=O)N(c2ccc(Br)cc2)C1=O)c1cccs1` (configuration not stated), the compound was classed as inactive.
For `CCN(CC)c1ccc(/C=N/NC(=O)Cc2cccs2)c(O)c1` the value was “inactive”; for `C[C@H](CO)N1C[C@H](C)[C@H](CN(C)S(=O)(=O)c2cccs2)Oc2ccc(NC(=O)Nc3ccc4c(c3)OCO4)cc2CC1=O`, “inactive”; for `Cc1ccc(-n2ncc3c(=O)[nH]c(SCC(=O)N4CC(=O)Nc5ccccc54)nc32)cc1`, “inactive”.
In the case of `O=C(Cc1ccccc1[N+](=O)[O-])OCC(=O)c1c[nH]c2ccccc12`, the call was inactive.
In the case of `COc1ccc(S(=O)(=O)NCC2CCCN(Cc3cn(C)nc3C)C2)cc1` (configuration not stated), the outcome was inactive.
For `O=C(Cn1cc2c(n1)CCCC2)Nc1cc(-c2cccc(Cl)c2)no1` the value was “inactive”; for `CCCCOc1[nH]c2nc(-c3ccco3)n(Cc3ccco3)c(=N)c2c1C#N`, “inactive”; for `COc1ccc(-c2nc3ccccc3c(=O)n2CCCN2CCOCC2)cc1`, “inactive”.
Turning to `COC(=O)c1sc(NC(C)=O)c(C(=O)OC)c1C`, the outcome was inactive.
Turning to `O=C1NN(c2ccc(Cl)c(Cl)c2)C(=O)/C1=C/c1ccc(-c2ccccc2C(=O)O)o1`, the outcome was inactive.
As for `O=[N+]([O-])c1ccc2[nH]c(=S)sc2c1`, the compound was called inactive.
Consider `Clc1cccc(/C=N/N2CCN(Cc3ccccc3)CC2)c1`, for which the call was inactive.
For `O=C(Nc1cnc2sccn2c1=O)c1ccccc1Cl` the value was “inactive”.
For `Cc1ccc(-n2nnnc2SCC(=O)Nc2nc(-c3ccc(F)cc3)cs2)cc1C`, the compound was called inactive.
`CC1=NN(c2ccc([N+](=O)[O-])cc2)C(=O)C1`: the call was inactive.
On to `COc1ccccc1CO/N=C/NC(=O)c1c(OC)ccnc1Oc1ccc(F)cc1`, for which the compound was classed as inactive.
Take `COCCNC(=O)C1CC(=O)N(c2ccc(OC)cc2)C1c1ccc(OC)cc1` (configuration not stated): the call was inactive.
`CCCOC(=O)c1ccc(NC(=O)c2cc(OC)c(OC)c(OC)c2Br)cc1`: the compound was called inactive.
For `CCOc1cc(C2NC(=O)NC(C)=C2C(=O)OCC2CCCCC2)ccc1O` (configuration not stated), the call was inactive.
As to `Cc1cccc(NC(=O)CN2C(=O)N/C(=C/c3ccc(C)s3)C2=O)c1`, the outcome was inactive.
Consider `COc1ccc(/C=C2/NC(=O)N(CC(=O)Nc3cccc(C)c3)C2=O)cc1O`, for which the compound was called inactive.
For `CC(C)NC(=O)N1CCC(n2nccc2NC(=O)CCOc2ccccc2)CC1`, the compound was called inactive.
For `O=C1NC(=S)S/C1=C\c1cc2ccccc2nc1N1CCCCC1` the value was “inactive”; for `COc1ccc(/C=C2/C(=O)N(Cc3ccco3)C(=O)N(C(C)C)C2=O)cc1`, “inactive”; for `CC1CC(C)CN(CCCNC(=O)Cn2cccc2C(=O)c2ccccc2)C1` (configuration not stated), “inactive”.
Take `CC(=O)c1ccc(C(=O)N2CCCC(Nc3ccccc3)C2)s1` (configuration not stated): the result was inactive.
Take `O=C(c1ccc2nc(Cc3cccc(Cl)c3)oc2c1)N1CCC(O)CC1`: the result was inactive.
With `CCOC(=O)Nc1cc(N)ncn1`, the call was inactive.
For `COc1ccc(CCNC(=O)C(=O)NCCCN2CCOCC2)cc1` the value was “inactive”; for `CCN(CC)c1ccc(/C=c2\sc3nnc(-c4ccccc4Cl)n3c2=O)cc1`, “inactive”.
In the case of `Cc1ccc(S(=O)(=O)N2CCC(NC(=O)c3cccc(F)c3)CC2)cc1`, the outcome was inactive.
For `CCC1(C)Cc2ccccc2-c2nc(NCCO)[nH]c(=O)c21` (configuration not stated), the result was inactive.
For `COCC(=O)/C=C1\Sc2ccccc2N1C` the value was “inactive”; for `O=Cc1ccc(C(=O)OCC(=O)NC(=O)Nc2ccccc2F)cc1`, “inactive”.
For the compound `COc1cccc(-c2nc3ccc(C(=O)NC(C)Cc4cccnc4)cc3o2)c1` (configuration not stated), the call was inactive.
For the compound `Cc1ccc(OCC(=O)Nc2ccncc2)cc1`, the result was inactive.
With `Cc1ccc2nc(SCC(=O)Nc3ccc(C(N)=O)cc3)[nH]c2c1`, the result was inactive.
For `O=S(=O)(c1ccc(N2CCC(c3ccc(Cl)cc3)=N2)cc1)N(CCO)CCO` the value was “inactive”.
As to `Cc1noc(NS(=O)(=O)c2ccc(NC(=O)/C=C/c3ccc(Br)cc3)cc2)c1C`, the compound was called inactive.
With `NC(N)=NS(=O)(=O)c1ccc(NC(=S)NC(=O)/C=C/c2ccc(F)cc2)cc1`, the compound was classed as inactive.
Regarding `CCOc1ccc(N(C(C)C(=O)Nc2cccnc2)S(C)(=O)=O)cc1` (configuration not stated), the compound was called inactive.
`COc1ccc(C2=NOC(C)(c3nnc(-c4ccccc4)o3)C2)cc1` (configuration not stated): the compound was called inactive.
For `Cc1cc(-c2ccc(C)c(S(=O)(=O)Nc3ccc(S(N)(=O)=O)cc3)c2)on1` the value was “inactive”; for `O=S(=O)(c1ccc(Nc2ccc(-c3ccc4c(c3)OCCO4)nn2)cc1)N1CCCC1`, “inactive”; for `Cc1ccccc1C(=O)OCCN(C)Cc1ccccc1`, “inactive”.
For `COC(=O)C1=C(C)N(CCc2c[nH]c3ccccc23)C(=O)C1`, the compound was classed as inactive.
`CC(C)(C)c1ccc(OCCC(=O)Nc2cccc(S(=O)(=O)N3CCCC3)c2)cc1`: the compound was classed as inactive.
As to `COC(=O)c1cn(NC(=O)c2ccc([N+](=O)[O-])c(C)c2)c(=O)c2ccccc12`, the call was inactive.
Regarding `N#CC(=C=[N-])C1=C(C#N)C(c2ccccc2F)C([n+]2ccccc2)C(O)(C2CC2)N1` (configuration not stated), the outcome was inactive.
On to `COc1ccccc1C/C(N)=N/OC(=O)c1cccs1`, for which the outcome was inactive.
As to `COc1ccc(OC)c(NC(=O)CN2C(=O)C(C)N(c3ccc(C)cc3)C2=O)c1` (configuration not stated), the outcome was inactive.
As to `Cc1ccc(S(=O)(=O)Nc2cccc3c2O[C@@H](CN(C)C(=O)Nc2ccc4c(c2)OCO4)[C@H](C)CN([C@@H](C)CO)C3=O)cc1`, the compound was classed as inactive.

Source of the values: PubChem BioAssay AID624273 (Broad Institute, 2012).
